Pol kappa inh-1 – blocks human DNA polymerase kappa activity; 400,000 compounds, 0.53% hits; Potency, µM (doses to about 107 µM), for the others: at the top dose activity, negative = inhibition, actives largely listed as inhibitors; AID 588579; purified Pol kappa, fluorescent DNA synthesis assay, 10 min; also: % is scaled to controls: 0 for no effect and ±100 for the full control effect
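Enzyme at 10 nM met test compounds for 15 min at room temperature. Substrate addition (50 nM final) began the reaction, which was monitored by fluorescence at 0 and 10 min.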
Pol eta inh-1 – inhibitors of human DNA polymerase eta | 390,000 compounds, 1.2% hits | Potency, µM (highest dose often 114 µM), inactives show at the top dose activity change, negative = inhibition, hits mostly inhibitors | recombinant Pol eta, fluorescent DNA replication assay | Q9Y253 | AID 588591; also: % is scaled to controls: 0 for no effect and ±100 for the full control effect
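Pol eta at 10 nM preincubated with compounds 15 min at room temperature; reaction started with fluorescent substrate (50 nM final) and read kinetically at 0 and 10 min.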
POLB inh – inhibitors of human DNA polymerase beta; Pol beta primer extension/strand displacement, fluorescence kinetic; Potency, µM (top dose mostly 114 µM), without a hit: top-dose activity change, negative = inhibition, hits mostly inhibitors; 340,000 compounds, 1.3% hits; AID 485314; also: % is scaled to controls: 0 for no effect and ±100 for the full control effect
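Human Pol beta at 10 nM; strand-displacement substrate 50 nM final. Compound exposure 15 min at room temperature before start, reaction 10 min at room temperature.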
FEN1 inh-1 – blocks human flap endonuclease 1 | AID 588795 | Recombinant FEN1 flap cleavage, fluorescence, 15 min | 390,000 compounds, 0.35% hits | P39748 | Potency, µM (highest dose often 114 µM), inactives show at the top dose activity change, negative = inhibition, actives largely listed as inhibitors; also: % is scaled to controls: 0 for no effect and ±100 for the full control effect; nearly all actives have a fitted effect of over 65% in size
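Potency values derive from four-parameter Hill fits of normalized qHTS data. The reaction used 10 nM FEN1 preincubated 15 min at room temperature with compound, then 50 nM DNA substrate, read at 0 and 15 min.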
Pol iota inh – blocks human DNA polymerase iota activity | Q9UNA4 | Pol iota fluorescent replication assay, 10 min | Potency, µM (top dose mostly 115 µM), for inactives: at the top dose activity, negative = inhibition, actives largely listed as inhibitors | 390,000 compounds, 1% hits
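Fluorescent replication assay read twice, at 0 min and 10 min after adding 50 nM (final) substrate. Enzyme (10 nM) and compounds were first incubated 15 min at room temperature; enzyme-free buffer wells were negative controls.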
WRN helicase inh-1 – inhibitors of human WRN helicase. Q14191. WRN helicase unwinding, fluorescent forked duplex, kinetic. Potency, µM (doses to about 114 µM), without a hit: at the highest dose activity change, negative = inhibition, actives largely listed as inhibitors. 360,000 compounds, 0.46% hits; also: % is scaled to controls: 0 for no effect and ±100 for the full control effect; nearly all actives have a fitted effect of over 55% in size
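WRN at 20 nM final preincubated with compound 15 min at room temperature; reaction started with 100 nM fluorophore/quencher forked duplex oligonucleotide and 2 mM ATP final. Unwinding followed kinetically by red fluorescence (ex 525, em 598 nm).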
Pol kappa inh-2 – confirmation of human DNA polymerase kappa inhibitors. purified Pol-kappa, fluorescent strand-displacement substrate. Potency, µM, most hits filed as inhibitors. shares compounds with Pol eta inh-1. AID 720501. 920 compounds, 76% hits
Pol eta inh-2 – confirmation of human DNA polymerase eta inhibitors; shares compounds with Pol eta inh-1; Pol eta primer extension, TAMRA/BHQ fluorescence, 10 min; Potency, µM, hits mostly inhibitors; 2,600 compounds, 64% hits
FEN1 inh-2 – FEN1 inhibition, cherry-pick retest; shares compounds with FEN1 inh-1; FEN1 flap cleavage, TAMRA/BHQ2 fluorogenic DNA substrate; Potency, µM, usual class: inhibitors; 880 compounds, 79% hits; AID 720498; also: nearly all actives have a fitted effect of over 60% in size
WRN helicase inh-2 – confirmation of human WRN helicase inhibitors; shares compounds with WRN helicase inh-1; WRN helicase DNA unwinding, fluorescence kinetic; Potency, µM (series often up to 57.1 µM), without a hit: at the highest dose activity, negative = inhibition, most hits filed as inhibitors; 610 compounds, 63% hits; also: nearly all actives have a fitted effect of over 65% in size
TO displacement – binds DNA, flagged in WRN inhibitor counterscreen. thiazole orange DNA binding displacement, fluorescence. shares compounds with WRN helicase inh-1. Potency, µM (top dose mostly 57.1 µM), without a hit: top-dose activity change, negative = inhibition, hits mostly inhibitors. 610 compounds, 10% hits;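 also: drop in dye fluorescence marks compound binding to DNA; % is scaled to controls: 0 for no effect and ±100 for the full control effect; nearly all actives have a fitted effect of over 60% in size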
BLM helicase inh – counter-screen for WRN helicase inhibitors: human BLM helicase inhibition; shares compounds with WRN helicase inh-1; Recombinant BLM helicase DNA unwinding, red fluorescence; Potency, µM (highest dose often 57.1 µM), for the others: at the top dose activity change, negative = inhibition, hits mostly inhibitors; 610 compounds, 60% hits; AID 720503; also: nearly all actives have a fitted effect of over 60% in size
Numbers without * were called inactive; i = inactive; ? = inconclusive; · = not tested or not shown; ! = not active in a repeat; [ ] = another dose, or the depositor's remark. This is a sample that favours compounds with a hit; in the whole collection about 2.4% have one here. Calls follow the shape of the dose curve; as a rule, active = well fitted curve in the direction sought with a large enough effect; inconclusive = small, poorly fitted or top-dose-only effect, or another doubt; inactive = no such curve, though single readings can be large; an effect the other way counts as inactive or inconclusive. Potency is read from the fitted curve at half-maximal effect.

SMILES	Pol kappa inh-1	Pol eta inh-1	POLB inh	FEN1 inh-1	Pol iota inh	WRN helicase inh-1	Pol eta inh-2	WRN helicase inh-2	TO displacement	BLM helicase inh	others
COc1ccc(Cn2c(/C=C/c3ccccc3)nc3ccccc32)cc1	-12%	-1%	29%	-14%	-11%	-8%	·	·	·	·
COc1cc(OC)c(/C=C/c2c3ccccc3cc[n+]2C)c(OC)c1	-14%	·	·	?	?	·	·	·	·	·
N#C/C(=C\c1ccc(-c2ccc(Cl)c(C(=O)O)c2)o1)c1nc2ccccc2[nH]1	-25%	22µM*	?	-33%	22µM*	·	60*	19µM*	?	14µM*
Cc1cc(SCC(=O)NC(=O)NCc2ccco2)nc2ccccc12	-5%	-16%	0%	11%	?	-7%	·	·	·	·
O=Cc1c[nH]c2ccccc12	8%	·	·	17%	21%	·	·	·	·	·
CC(=O)NN1C(=O)/C(=C/c2ccc(Br)o2)SC1=S	7.9µM*	4µM*	?	40µM*	2.5µM*	50µM*	?	-20%	2%	-20%
Cc1ccc(-c2csc(NS(=O)(=O)c3cccc(F)c3)n2)o1	?	25µM*	·	-23%	?	32µM*	?	24µM*	-29%	?
CC1=NN(c2ccc(C(=O)O)cc2)C(=O)/C1=C\c1ccc(OC(=O)c2cccs2)cc1	-18%	22µM*	?	50µM*	?	5.3µM*	?	17µM*	-7%	?
CCc1ccccc1NC(=O)Nc1cc(C(=O)NCc2cccc(F)c2)ccc1N1CCCC1	-1%[60.1 µM]	-7%	26%	6%	20%	·	·	·	·	·
O=C(O)/C=C/c1cn(-c2ccccc2)nc1-c1ccc(-c2ccc([N+](=O)[O-])cc2)o1	-24%	32µM*	28µM*	?	?	50µM*	85*	·	·	·	FEN1 inh-2=76*
O=c1c(C=NCc2ccccc2)c(NCc2ccccc2)nc2ccccn12	-13%	-5%	32%	-3%	-17%	-13%	·	·	·	·
CCOc1cc(-c2ccc3c(c2)OCO3)cc(=[O+]CC)c2c(C)oc(C)c12	50µM*	·	·	45µM*	50µM*	·	48*	·	·	·	Pol kappa inh-2=?;FEN1 inh-2=?
COc1cc2cc3c(N)c(C(=O)Nc4sc(C)c(C)c4C#N)sc3nc2cc1OC	32µM*	28µM*	7.9µM*	50µM*	7.9µM*	?	30*	·	·	·	FEN1 inh-2=43*
COc1ccc(-n2c(CCC(=O)O)ccc2-c2ccccc2)c(OC)c1	-15%	·	-23%	1%	7%	·	·	·	·	·
CCOC(=O)Cc1nnc(NC(=O)CSc2nnc3c(n2)[nH]c2ccccc23)s1	79µM*	20µM*	18µM*	-20%	25µM*	?	43*	·	·	·
COCCn1c(=O)cnc2cnc(Oc3ccccc3)nc21	-1%[60.1 µM]	·	·	·	·	·	·	·	·	·
Nc1cccc(/C=C2\C=Cc3ccccc32)c1	-28%	·	·	11%	?	·	·	·	·	·
Cc1nc(NC(=O)CSc2ccc(-c3nc4ccccc4[nH]3)cn2)sc1C	-17%	-17%	-11%	-12%	155%	-6%	·	·	·	·
COC(=O)c1cc(NC(=O)c2ccc3c(c2)NC(=O)c2ccccc2S3)cc(C(=O)OC)c1	-32%	50µM*	6.3µM*	2%	?	·	?	14µM*	206%	1.9µM*	Pol kappa inh-2=9.5*
O=C(Cc1ccc(S(=O)(=O)N2CCOCC2)s1)NC1CCCCC1	?	20µM*	·	-6%	45µM*	-29%	?	·	·	·
Cc1ccc(C)c(Nc2nc3c(S(=O)(=O)c4ccc(Br)cc4)nnn3c3ccsc23)c1	?	-25%	18µM*	?	45µM*	·	·	·	·	·	Pol kappa inh-2=21*;FEN1 inh-2=?
CC(=O)N1CCc2cc(S(=O)(=O)CCC(=O)NCc3cccs3)ccc21	-4%	7%	13%	-10%	6%	11%	·	·	·	·
COc1ccc(CNc2ncncc2-c2cccc(NS(C)(=O)=O)c2)c(OC)c1	-1%[60.1 µM]	·	·	·	·	·	·	·	·	·
Cc1c(C(=O)N2CCN(c3ccccn3)CC2)cccc1[N+](=O)[O-]	-13%	-10%	26%	2%	159%	-4%	·	·	·	·
O=C(NCc1ccccn1)C1(C(F)(F)F)CC(CCCO)CCCO1 (stereo not drawn)	5%	·	·	-10%	21%	·	·	·	·	·
CC1=NOC(=O)/C1=C\c1ccc(-c2cccc(Cl)c2)o1	-12%	20µM*	?	50µM*	?	13µM*	?	?	-12%	7.6µM*
Nc1nnc(CC(=O)N/N=C/c2ccc(-c3cccc(C(=O)O)c3)o2)s1	25µM*	18µM*	-1%	?	11µM*	?	60*	?	-22%	?
Cc1cccc(NC(=O)/C(=C\c2ccc([N+](=O)[O-])o2)NC(=O)c2ccc(Cl)cc2)c1	?	10µM*	10µM*	3%	?	-7%[11.6 µM]	?	·	·	·
CC(=O)SC1CC2=CC(=O)CC[C@]2(C)C2CC[C@@]3(C)C(CC[C@@]34CCC(=O)O4)C12 (stereo partly drawn)	-12%[60.1 µM]	·	·	·	·	·	·	·	·	·

Assay outcomes from PubChem BioAssay.
